Results taken from PubChem BioAssay (NCI).
This is part of a sample that, as a whole, favours compounds with a hit. Of some 83,000 tested, about 20% had one in any assay.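 How to read the values: 0–100, growth inhibition (40 = 60% inhibited); 0, no net growth; -100 to 0, cell death (-40 = 40% of starting cells died; -100 = all dead).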 Unmarked numbers belong to inactive results. Activity calls are given as the source filed them. The calls were made as follows: active = growth percent below 10; inactive = the rest.

Tested on: MDA-MB-468 breast
Test: NCI-60 one-dose screen, 48 h (100 = growth as untreated, 0 = no growth, -100 = all killed)
Conditions: 10 µM unless noted

SMILES	growth
CCCCCCCCCCCCCCCC[n+]1cccc(C#N)c1	-27.5% (active)
c1ccc([I+]c2ccccc2)cc1	15.2%
COc1ccc(NC(=O)CSc2nc(C)c(C(C)=O)n2-c2ccc(Cl)cc2)cc1	98.8%
C=C(CC(=O)OC)C(C)=O	102%
COc1ccc(Cn2cc3c(c2-c2ccccc2)CCc2cncnc2-3)cc1	32.5%
c1ccc(C2Cc3ccccc3C2=NC2CCCCC2)cc1 (centres undefined)	111%
COC1=CC(c2ccc[nH]2)=N/C1=C\c1[nH]c(C)c(C(=O)CCCCC(=O)NCc2ccccc2)c1C	4.21% (active)
Cc1ccc(NC(=O)c2nc(S(C)=O)oc2-c2ccc(F)cc2)cc1Nc1nccc(-c2cccnc2)n1 (centres undefined)	10.6%
Cc1ccc(C(=O)N2C/C(=C/c3ccccc3)C(=O)/C(=C/c3ccccc3)C2)cc1	18.1%
